Measurements published in PubChem BioAssay AID651658 (Broad Institute, 2012).
Out of some 340,000 compounds screened, about 5,100 (1.5%) were called active. Only a selection was taken, and actives are over-represented in it overall. Values without a mark were called inactive.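 Rule for the calls: active = mean Tm shift, scaled 0 neutral to 100 positive control, at about 1.3% or above, every replicate too (limit read from the data); inconclusive = no clear call, values can overlap the other calls; inactive = the rest.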

These compounds were tested against Fibroblast growth factor 22 (Homo sapiens) (UniProt Q9HCT0) (assay: binders of human FGF22 protein, primary screen, FGF22 synaptogenesis inhibitor project, biophysical, thermal shift, single point (AID 651658)). Conditions: recombinant FGF22 thermal shift, SYPRO orange fluorescence; at 9.99 µM; stronger effect = higher value; percent of sucrose octasulfate shift, DMSO zero.
Chain of Fibroblast growth factor 22 (Homo sapiens) (Q9HCT0 whole entry, looked up): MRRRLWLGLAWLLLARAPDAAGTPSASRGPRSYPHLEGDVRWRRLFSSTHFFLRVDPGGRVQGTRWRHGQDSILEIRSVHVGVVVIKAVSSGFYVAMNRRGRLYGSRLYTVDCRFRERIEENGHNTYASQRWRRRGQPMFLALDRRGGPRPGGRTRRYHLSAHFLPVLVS

Going from `Cc1noc(C)c1NC(=O)Nc1ccc2c(c1)C(=O)N([C@H](C)CO)C[C@@H](C)[C@@H](CN(C)S(=O)(=O)c1ccc(Cl)cc1)OCCCC[C@H](C)O2` to `C[C@@H]1CCCCO[C@H](CN(C)S(=O)(=O)c2ccccc2)[C@@H](C)CN([C@@H](C)CO)C(=O)c2cc(NS(=O)(=O)c3ccccc3)ccc2O1`, the activity (Tm shift, normalised) falls from -0.533% to -0.644%.

Compared with `COc1ccc(NC(=O)O[C@@H](c2ccc(OCCO)cc2)[C@@H](C)CCO)cc1`, `COc1ccc(-c2ccccc2[C@H]2[C@@H](CO)N(C(=O)C3CCC3)[C@H]2C#N)cc1` is higher in activity (Tm shift, normalised): -1.48% for the first, -0.131% for the second.

Going from `CCCNC(=O)N1CCC2(CC1)CN(C(=O)CN1CCOCC1)[C@H](CO)c1[nH]c3cc(OC)ccc3c12` to `O=C(C[C@H]1CC[C@@H]2[C@H](COC[C@@H](O)CN2Cc2cccc(-c3ccncc3)c2)O1)N1CCOCC1`, the activity (Tm shift, normalised) rises from -0.015% to 0.256%.

Compared with `N#Cc1c(NC(=O)C2CCCO2)sc2c1CCCCC2` (stereo unspecified), `CCN1CCN(CC(=O)Nc2sc3c(c2C#N)CCC3)CC1` is lower in activity (Tm shift, normalised): 0.476% for the first, -0.078% for the second.

First: CCCNC(=O)C[C@@H]1CC[C@@H]2[C@H](COc3ccc(NC(=O)c4cc(F)cc(F)c4)cc3C(=O)N2C)O1
Second: CNC(=O)C[C@@H]1CC[C@@H]2[C@@H](COc3ccc(NC(=O)c4ccc5c(c4)OCO5)cc3C(=O)N2C)O1
The activity (Tm shift, normalised) of the first is higher: 0.224% for the first, -0.015% for the second.

Going from `O=C(C[C@@H]1CC[C@@H](NC(=O)c2ccc3c(c2)OCO3)[C@H](CO)O1)NCc1ccc(F)cc1` to `COc1ccc(NC(=O)Nc2ccc3c(c2)[C@@H]2C[C@@H](CC(=O)NCc4ccncc4)O[C@@H](CO)[C@@H]2O3)cc1`, the activity (Tm shift, normalised) falls from -0.125% to -0.189%.

First: Cc1ccccc1S(=O)(=O)N1C[C@@H]2N[C@H](C1)C2c1ccc(-c2cccc(C(=O)N(C)C)c2)cc1 (stereo partly specified)
Second: C[C@@H]1CN([C@H](C)CO)S(=O)(=O)c2ccc(-c3ccccc3)cc2O[C@@H]1CN(C)C(=O)CC1CC1
The activity (Tm shift, normalised) of the first is higher: 0.138% for the first, -0.061% for the second.

Going from `O=C(C[C@H]1C(=O)N(c2ccc(F)c(F)c2)C[C@@H]1Cc1ccccc1)Nc1ccccc1` to `CNC(=O)C[C@H]1C(=O)N(Cc2ccccc2)C[C@@H]1CSC`, the activity (Tm shift, normalised) rises from -0.246% to 0.23%.

Compared with `CC(C)N1C(=O)[C@@]2(Cc3ccccc31)c1ccccc1C(=O)N(C1CCCCC1)[C@H]2c1ccc(CO)cc1`, `COc1ccc(NC(=O)Nc2ccc3c(c2)C(=O)N([C@H](C)CO)C[C@H](C)[C@@H](CN(C)Cc2ccc(C(=O)O)cc2)OCCCC[C@H](C)O3)cc1` is higher in activity (Tm shift, normalised): -0.066% for the first, -0.009% for the second.

Going from `C[C@H](CO)N1C[C@H](C)[C@H](CN(C)C(=O)Cc2ccccn2)Oc2ncc(-c3cncnc3)cc2C1=O` to `CC=Cc1ccc2n(c1=O)C[C@@H]1[C@@H](CO)[C@H](C(=O)N[C@H](C)c3ccccc3)N(C(=O)c3cnccn3)[C@H]21` (mixture of isomers), the activity (Tm shift, normalised) falls from -0.28% to -0.323%.

Compared with `COC(=O)c1ccc(NC(=S)Nc2cccc(C)n2)cc1`, `Cc1ccc(C(=O)NC(=S)Nc2ccc(N3CCOCC3)cc2)cc1` is lower in activity (Tm shift, normalised): 42.2% for the first, -0.25% for the second.

Compared with `OC[C@@H]1Nc2ccc(-c3ccc(F)cc3)cc2[C@@H]2[C@H]1CCN2Cc1ccc(F)cc1`, `O=C(NCCNc1ccc([N+](=O)[O-])cc1)c1cccc2c(Br)cccc12` is higher in activity (Tm shift, normalised): -0.323% for the first, 0% for the second.

Compared with `COc1ccc(NC(=O)CSc2nc(SC)ns2)c(OC)c1`, `COc1ccc(OC)c(NC(=O)CSc2nc(-c3ccccc3)cc(=O)[nH]2)c1` is lower in activity (Tm shift, normalised): 0.019% for the first, -0.146% for the second.

First: O=[N+]([O-])c1ccc(NCCCO)c(C(F)(F)F)c1
Second: CNS(=O)(=O)c1ccc(NC(=O)Nc2ccc3c(c2)OCO3)cc1
The activity (Tm shift, normalised) of the first is higher: 0.215% for the first, -0.016% for the second.

Compound `CC(NC(=O)Nc1ccc2c(c1)OCO2)c1ccncc1` (stereo unspecified) has an activity (Tm shift, normalised) of 0.039%.

`N#Cc1c(NC(=O)CCCl)sc2c1CCCCC2` was tested, and the activity (Tm shift, normalised) was 43% (active).
For `CNC(=O)C[C@H]1C(=O)N(c2ccc(OC)cc2)C[C@@H]1Cc1ccccc1`, the activity (Tm shift, normalised) was 43.3% (active).
`COC(=O)c1ccc(NC(=S)NN2CCOCC2)cc1` was tested, and the activity (Tm shift, normalised) was 43.4% (active).
`CCc1cc2cc(OC)ccc2nc1SCC(=O)Nc1cc(OC)c(OC)cc1C(=O)O` was tested, and the activity (Tm shift, normalised) was 43.1% (active).
For `CC(C)(C)C(=O)NCCCNc1ccc([N+](=O)[O-])cc1`, the activity (Tm shift, normalised) was 43.5% (active).
`Cc1cccc(NC(=O)Nc2ccc3c(c2)OCO3)n1` was tested, and the activity (Tm shift, normalised) was 43.6% (active).
For `Nc1ccc(C(=O)OCC(=O)NC2CCS(=O)(=O)C2)cc1[N+](=O)[O-]` (stereo unspecified), the activity (Tm shift, normalised) was 43.7% (active).
